About 79,000 compounds went through this panel and 15% of them were active in at least one assay; those are over-represented in the sample as a whole. Active and inactive are the calls of the source. No stated cut-off is given here; in the data, active means growth inhibition above about 70%; inactive means the rest.
Columns and labels:
[1] = NCI Yeast Anticancer Drug Screen. Data for the rad52 strain (AID 147);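 further: 0% = growth of vehicle-treated control cultures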; settings: S. cerevisiae rad52 mutant growth inhibition, hits give high values
In short: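 Here a repair-compromised yeast strain receives each compound; its growth is then quantified and normalised to vehicle-only controls.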

[2] = NCI Yeast Anticancer Drug Screen. Data for the wt1 strain (AID 149);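 further: 0% = growth of vehicle-treated wt1 cultures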; settings: S. cerevisiae wt1 strain (SPY 50644) growth inhibition, hits give high values
In short: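 Readout: yeast growth inhibition, normalised to vehicle controls, in the wt1 strain exposed to test compounds.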

[3] = NCI Yeast Anticancer Drug Screen. Data for the rad50EPP+ strain (AID 151);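 further: 0% = growth of vehicle-treated control cultures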; settings: S. cerevisiae rad50 mutant strain, hits give high values
In short: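 Read-out is yeast growth inhibition relative to vehicle; cells used were the rad50EPP+ strain.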

[4] = NCI Yeast Anticancer Drug Screen. Data for the mgt1 strain (AID 153); settings: S. cerevisiae mgt1 mutant growth inhibition, hits give high values
In short: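 Measured: inhibition of mgt1 yeast growth by compound, normalized to vehicle-treated cultures.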

[5] = NCI Yeast Anticancer Drug Screen. Data for the rad50 strain (AID 155);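 further: 0% = growth of vehicle-only cultures of the same strain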; settings: S. cerevisiae rad50 strain growth inhibition, hits give high values
In short: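 Compounds were tested on a yeast strain with an engineered DNA damage repair alteration; the reported value is growth inhibition normalised to vehicle treatment.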

[6] = NCI Yeast Anticancer Drug Screen. Data for the mec2-1 strain (AID 157); settings: S. cerevisiae mec2-1 strain, hits give high values
In short: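 Using mec2-1 yeast: add compound, measure growth, express inhibition versus vehicle-treated cultures.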

[7] = NCI Yeast Anticancer Drug Screen. Data for the rad14 strain (AID 159);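 further: 0% = growth of vehicle-treated control cultures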; settings: S. cerevisiae rad14 strain growth inhibition, hits give high values
In short: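 Compound-treated yeast with a defined DNA-repair lesion; growth inhibition normalised to vehicle-treated cultures.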

[8] = NCI Yeast Anticancer Drug Screen. Data for the sgs1 mgt1 strain (AID 161);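 further: 0% = growth of cultures given vehicle only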; settings: S. cerevisiae sgs1 mgt1 strain, hits give high values
In short: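 This yeast growth screen uses a strain with defined DNA-repair lesions; compound-treated growth is compared with vehicle-treated growth.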

[9] = NCI Yeast Anticancer Drug Screen. Data for the CLN2oe strain (AID 163);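 further: 0% = growth of vehicle-only control cultures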; settings: S. cerevisiae CLN2oe strain, hits give high values
In short: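 Whole-cell yeast growth assay. A strain engineered for altered cell-cycle control received compound, and inhibition relative to vehicle-treated cultures was recorded.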

[10] = NCI Yeast Anticancer Drug Screen. Data for the cln2 rad14 strain (AID 165);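 further: 0% = growth equal to vehicle treated cultures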; settings: S. cerevisiae cln2 rad14 strain, hits give high values
In short: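 Yeast strain cln2 rad14, bearing defects in cell cycle control and DNA repair, serves as the test system; values reflect growth inhibition compared with vehicle.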

[11] = NCI Yeast Anticancer Drug Screen. Data for the bub3 strain (AID 167); settings: S. cerevisiae bub3 mutant strain, hits give high values
In short: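 Growth of a checkpoint-deficient yeast mutant is measured after compound exposure. Values represent inhibition relative to vehicle.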

[12] = NCI Yeast Anticancer Drug Screen. Data for the wt2 strain (AID 169);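 further: 0% = growth of vehicle-treated yeast cultures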; settings: S. cerevisiae wt2 strain growth inhibition, hits give high values
In short: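 Treated yeast vs. vehicle-treated yeast: growth inhibition determined.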

[13] = NCI Yeast Anticancer Drug Screen. Data for the mlh1 strain (AID 171);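 further: 0% = growth of vehicle-treated control cultures of the same strain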; settings: S. cerevisiae mlh1 strain growth inhibition, hits give high values
In short: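 A yeast strain with a defined genetic lesion serves as the test organism. Cultures receive compound or vehicle, and growth is measured.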

[14] = NCI Yeast Anticancer Drug Screen. Data for the sgs1 strain (AID 173);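 further: 0% = growth of vehicle-only control cultures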; settings: S. cerevisiae sgs1 mutant, hits give high values
In short: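 A genetically defined yeast mutant is incubated with the test compound, and its growth is compared to that of the same strain given vehicle.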

[15] = NCI Yeast Anticancer Drug Screen. Data for the mlh1 rad18 strain (AID 175); settings: S. cerevisiae mlh1 rad18 strain growth inhibition, hits give high values
In short: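 Steps: expose repair-defective yeast to compound; measure growth; express inhibition against vehicle-treated controls.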

[16] = NCI Yeast Anticancer Drug Screen. Data for the rad18 strain (AID 177); settings: S. cerevisiae rad18 mutant growth inhibition, hits give high values
In short: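 Measured value is growth inhibition of a yeast strain bearing a DNA repair alteration, referenced to vehicle-treated cells.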

[17] = at 5.0 µM (retest, dose inferred, filed as 0.5)
[18] = at 50.0 µM (retest, dose inferred, filed as 5.0)

Measured: growth inhibition

C/C(=N/NC(=S)N1CCCCCC1)c1cccc(/C(C)=N\NC(=S)N2CCCCCC2)n1
inactive: [1]; at 1.2 µM 19% | [1]; at 3.7 µM 25% | [1]; at 11.0 µM 54% | [2]; at 1.2 µM 17% | [2]; at 3.7 µM 34% | [2]; at 11.0 µM 60% | [3]; at 1.2 µM 0% | [3]; at 3.7 µM -1% | [3]; at 11.0 µM -27% | [3]; at 33.0 µM -48% | [3]; at 100.0 µM -39% | [4]; at 1.2 µM 23% | [4]; at 3.7 µM 35% | [4]; at 11.0 µM 52% | [4]; at 100.0 µM 69% | [5]; at 1.2 µM 38% | [5]; at 3.7 µM 42% | [5]; [17] 42% | [5]; at 11.0 µM 62% | [6]; at 1.2 µM 22% | [6]; at 3.7 µM 31% | [6]; [17] 31% | [6]; at 11.0 µM 51% | [7]; at 1.2 µM 6% | [7]; at 3.7 µM 14% | [7]; at 11.0 µM 40% | [8]; [17] 43% | [9]; at 1.2 µM -4% | [9]; at 3.7 µM -4% | [9]; at 11.0 µM -6% | [9]; at 33.0 µM -5% | [9]; at 100.0 µM 23% | [10]; [17] 9% | [11]; at 1.2 µM -4% | [11]; at 3.7 µM -3% | [11]; [17] 58% | [11]; at 11.0 µM -4% | [11]; at 33.0 µM 7% | [11]; at 100.0 µM 15% | [12]; at 1.2 µM -1% | [12]; at 3.7 µM -6% | [12]; at 11.0 µM -1% | [12]; at 33.0 µM 8% | [12]; at 100.0 µM 32% | [13]; at 1.2 µM -2% | [13]; at 3.7 µM -9% | [13]; at 11.0 µM 51% | [14]; at 1.2 µM 21% | [14]; at 3.7 µM 15% | [14]; at 11.0 µM 41% | [14]; at 33.0 µM 66% | [15]; [17] 59% | [16]; at 1.2 µM 10% | [16]; at 3.7 µM 26% | [16]; at 11.0 µM 46% | [16]; at 33.0 µM 67%
active: [1]; at 33.0 µM 73% | [1]; at 100.0 µM 71% | [2]; at 33.0 µM 82% | [2]; at 100.0 µM 81% | [4]; at 33.0 µM 80% | [5]; at 33.0 µM 79% | [5]; [18] 93% | [5]; at 50.0 µM 90.8% | [5]; at 100.0 µM 73% | [6]; at 33.0 µM 81% | [6]; [18] 92% | [6]; at 50.0 µM 91% | [6]; at 100.0 µM 83% | [7]; at 33.0 µM 71% | [7]; at 100.0 µM 76% | [8]; [18] 93% | [8]; at 50.0 µM 92.8% | [10]; [18] 91% | [10]; at 50.0 µM 93.2% | [11]; [18] 92% | [11]; at 50.0 µM 92% | [13]; at 33.0 µM 76% | [13]; at 100.0 µM 71% | [14]; at 100.0 µM 73% | [15]; [18] 91% | [15]; at 50.0 µM 90.3% | [16]; at 100.0 µM 70%

Source: PubChem BioAssay (NCI)
